Reference: PubChem BioAssay (NCATS)
Results filed as inconclusive are left out. Active and inactive are the calls of the source. Unless noted, the rule behind the calls is not given here.

What was measured:
[1] = qHTS profiling of the MIPE4 collection as inhibitors of Plasmodium falciparum (3D7) proliferation (AID 743344);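 note: scaled between DMSO vehicle wells and 0.29 µM artemisinin as full inhibition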; conditions: P. falciparum 3D7 in erythrocytes, SYBR Green DNA fluorescence, 72 h; at 28.5 µM unless noted
How it was run: (§1)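 Parasite DNA was quantified by SYBR Green I fluorescence (ex 485, em 535 nm) after overnight lysis in saponin/Triton buffer at room temperature. Cultures at 0.3% parasitemia and 2.5% hematocrit were first exposed to compound for 72 h at 37 C; signals were normalised to artemisinin (0.29 uM) and vehicle wells.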

[2] = qHTS profiling of the MIPE4 collection as inhibitors of Plasmodium falciparum (DD2) proliferation (AID 743345); conditions: P. falciparum Dd2 in erythrocytes, SYBR Green DNA, 72 h; at 28.5 µM unless noted
How it was run: as §1

[3] = qHTS profiling of the MIPE4 collection as inhibitors of Plasmodium falciparum (DD2) proliferation (Rep 2) (AID 743346); conditions: P. falciparum Dd2 in erythrocytes, SYBR Green DNA, 72 h; at 28.5 µM unless noted
How it was run: as §1

[4] = qHTS profiling of the MIPE4 collection as inhibitors of Plasmodium falciparum (HB3) proliferation (AID 743347);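 note: plate controls were DMSO vehicle wells for no effect and artemisinin wells for full effect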; conditions: P. falciparum HB3 in erythrocytes, SYBR Green DNA, 72 h; at 28.5 µM unless noted
How it was run: as §1

[5] = High-throughput drug toxicity screening in the BPDCN cell line Gen2.2 (AID 1224824); conditions: Gen2.2 BPDCN cells; at 45.8 µM (top of the series) unless noted;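 note: cells exposed to compounds for 48 h before reading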
How it was run: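 Gen2.2, 500 cells/well, phenol red-free RPMI/10% FBS/Pen-Strep; 48 h cpd, 37 °C/5% CO2; CTG lum, 15 min RT. Norm: DMSO = 100%, bortezomib 9.2 uM final = 0%.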

[6] = High-throughput drug toxicity screening in the BPDCN cell line Cal-1 (AID 1224825); conditions: Cal-1 BPDCN cell viability, qHTS; at 45.8 µM (top of the series) unless noted
How it was run: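 CellTiter-Glo luminescence after 48 h compound exposure; percent activity scaled with DMSO as 100% and bortezomib (9.2 uM final) as 0%. Cal-1 cells seeded at 500/well in RPMI, 10% FBS, no phenol red.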

[7] = qHTS Assay for Identifying Gametocytocidal Compounds (AID 743244; active = well fitted curve in the direction sought with a large enough effect; an effect the other way counts as inactive or inconclusive; note: potency is the fitted concentration of half-maximal effect;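 for max response: % is set by controls: 0 for no effect and ±100 for the full control effect; actives lower the fluorescent signal which means gametocytes are killed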); conditions: P. falciparum 3D7 stage III-V gametocytes, alamarBlue, 72 h; max response: stronger effect = lower value
How it was run: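 Fluorescence at Ex 525/Em 598 nm, recorded 24 h after alamarBlue addition, reports residual metabolic activity of 3D7 gametocytes (stages III–V) following 72 h compound exposure at 37 °C, 5% CO2.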

[8] = qHTS profiling for inhibitors of Plasmodium falciparum (3D7) proliferation (AID 743322);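 note: infected erythrocytes exposed to compound for 72 h before lysis; 100% = DMSO vehicle wells and 0% = 0.29 µM artemisinin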; conditions: P. falciparum 3D7 proliferation; at 28.7 µM (top of the series)
How it was run: as §1

[9] = qHTS profiling for inhibitors of Plasmodium falciparum (DD2) proliferation (AID 743323); conditions: lower = more inhibition; at 28.7 µM (top of the series)
How it was run: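 P. falciparum Dd2-infected erythrocytes (0.3% parasitemia, 2.5% hematocrit) exposed 72 h at 37 C, 5% CO2. Lysis with SYBR Green, overnight at room temperature, fluorescence 485/535 nm; normalized to 0.29 uM artemisinin and DMSO.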

[10] = qHTS profiling for inhibitors of Plasmodium falciparum (HB3) proliferation (AID 743324; active = well fitted curve in the direction sought with a large enough effect; an effect the other way counts as inactive or inconclusive;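 note: 100% = DMSO vehicle wells and 0% = artemisinin-treated control wells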); conditions: Plasmodium falciparum HB3 blood-stage proliferation; at 28.7 µM (top of the series)
How it was run: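 SYBR Green fluorescence (485 ex/535 em) of lysed cultures, incubated overnight at room temperature in the dark, quantifies parasite DNA. Infected erythrocytes at 0.3% parasitemia and 2.5% hematocrit were exposed 72 h; values normalized to DMSO and 0.29 uM artemisinin controls.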

[11] = qHTS assay for measurement of the activity of small molecule inhibitors on Zika virus induced Caspase-3 activity in human iPSC derived neural progenitor cells (hNPCs) (AID 1224857; active = well fitted curve in the direction sought with a large enough effect; an effect the other way counts as inactive or inconclusive; note: % of control where 0% means no effect; nearly all actives have a fitted effect of over 65% in size)
How it was run: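 Zika virus (2 FFU/cell) infection of human iPSC-derived NPCs, 6 h, following 1 h compound preincubation. Read-out: Caspase-Glo 3/7 luminescence.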

| Structure (SMILES) | parasite growth, % of DMSO control [1] | parasite growth remaining, % of DMSO control (lower = more inhibition) [2] | parasite growth, % of control (lower = inhibition) [3] | growth, % of control [4] | cell viability, % of control (lower = more cytotoxic) [5] | viability (% of control) [6] | max response [7] | remaining parasite growth % (stronger effect = lower value) [8] | activity, percent of control [9] | remaining proliferation (% of control), lower = more inhibition [10] | Potency [11] | Potency [7] |
| --- | --- | --- | --- | --- | --- | --- | --- | --- | --- | --- | --- | --- |
| COc1cc(Nc2ncc(F)c(Nc3ccc4c(n3)N(COP(=O)(O)O)C(=O)C(C)(C)O4)n2)cc(OC)c1OC | 19.5% | 87.2% | 22.9% | 11.1% | 56.3% | 10.3% |  |  |  |  |  |  |
| COc1ccc(CC2SC(=O)NC2=O)cc1C(=O)NCc1ccc(C(F)(F)F)cc1 (stereo not given) | 32.5% | 91.4% | 56.9% | 55.5% | 96% |  | 16.4% (inactive) | 90.2% | 93.1% | 54.2% | inactive |  |
| CNC(=O)CN1CCC(Oc2cc3c(Nc4cccc(Cl)c4F)ncnc3cc2OC)CC1 |  |  | 16% | 5.64% | 50.7% | 7.61% |  |  |  |  | inactive |  |
| Cc1ccc(C(N)=O)cc1Nc1nccc(-c2cn(C(C)C)c3cnccc23)n1 |  | 6.53% | 7.77% | 3.05% | 4.31% | 3.01% |  | -1.17% | 0.145% | -1.54% |  |  |
| Cc1cc(CN2CCN(c3c(Br)cnc4nc(-c5ccc(N6CCN(C)CC6)cc5)[nH]c34)CC2)no1 | 15.7% |  | 25.8% | 4.61% | 3.72% | 2.79% |  |  |  |  |  |  |
| Clc1cccc(-c2nnnn2Cc2cccnc2)c1Cl | 72.2% | 95.6% | 84.8% | 86.1% | 164% | 95.3% |  |  |  |  |  |  |
| Fc1cc(-c2cccc3ncc(-c4cnn(C5CCNCC5)c4)nc23)cc(F)c1CN1CCOCC1 |  |  |  |  | 5.16% |  |  |  |  |  | inactive |  |
| CC=C1NC(=O)[C@H]2CSSCCC=C[C@H](CC(=O)N[C@H](C(C)C)C(=O)N2)OC(=O)[C@H](C(C)C)NC1=O | 5.8% | 8.63% | 12.2% | 8.43% | 5.71% | 4.69% |  | 95.6% | 92.5% | 98.4% |  | 0.59 µM (active) |
| CC(C)(O)CCc1ccc(OCc2cc(-c3cccc(OC(F)F)c3)c3ncccc3c2)cc1 | 111% | 93% | 102% | 102% | 132% |  | 9.3% (inactive) |  | 37.1% | 15.5% | inactive |  |
| C[C@@H](Oc1cc(-c2cnn(C3CCNCC3)c2)cnc1N)c1c(Cl)ccc(F)c1Cl | 5.26% | 5.84% | 10.7% | 2.36% |  | 3.63% |  | -1.04% | 1.46% | -2.16% | inactive | 7.43 µM (active) |
| COC(=O)c1ccc2c(C(=Nc3ccc(N(C)C(=O)CN4CCN(C)CC4)cc3)c3ccccc3)c(O)[nH]c2c1 | 6.36% | 6.24% | 13.4% | 5.35% | 213% |  |  | 0.245% | 0.784% | 0.135% | inactive |  |
